From paper PMC4336329 (PLoS ONE, 2015)
The campaign covered roughly 310,000 compounds. About 14,000 (4.5%) showed an effect of 50% or more. Effects have a minus sign here. The full list was thinned out, with strong results kept by preference.

target: human ether-à-go-go-related gene (hERG) potassium channel (human, UniProt Q12809); assay: primary screen, population patch clamp on CHO cells stably expressing hERG; higher = less effect of the substance
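Note: peak tail current of the secondary pulse compared with the same well before compound.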

Chain of human ether-à-go-go-related gene (hERG) potassium channel (Q12809 whole entry, looked up): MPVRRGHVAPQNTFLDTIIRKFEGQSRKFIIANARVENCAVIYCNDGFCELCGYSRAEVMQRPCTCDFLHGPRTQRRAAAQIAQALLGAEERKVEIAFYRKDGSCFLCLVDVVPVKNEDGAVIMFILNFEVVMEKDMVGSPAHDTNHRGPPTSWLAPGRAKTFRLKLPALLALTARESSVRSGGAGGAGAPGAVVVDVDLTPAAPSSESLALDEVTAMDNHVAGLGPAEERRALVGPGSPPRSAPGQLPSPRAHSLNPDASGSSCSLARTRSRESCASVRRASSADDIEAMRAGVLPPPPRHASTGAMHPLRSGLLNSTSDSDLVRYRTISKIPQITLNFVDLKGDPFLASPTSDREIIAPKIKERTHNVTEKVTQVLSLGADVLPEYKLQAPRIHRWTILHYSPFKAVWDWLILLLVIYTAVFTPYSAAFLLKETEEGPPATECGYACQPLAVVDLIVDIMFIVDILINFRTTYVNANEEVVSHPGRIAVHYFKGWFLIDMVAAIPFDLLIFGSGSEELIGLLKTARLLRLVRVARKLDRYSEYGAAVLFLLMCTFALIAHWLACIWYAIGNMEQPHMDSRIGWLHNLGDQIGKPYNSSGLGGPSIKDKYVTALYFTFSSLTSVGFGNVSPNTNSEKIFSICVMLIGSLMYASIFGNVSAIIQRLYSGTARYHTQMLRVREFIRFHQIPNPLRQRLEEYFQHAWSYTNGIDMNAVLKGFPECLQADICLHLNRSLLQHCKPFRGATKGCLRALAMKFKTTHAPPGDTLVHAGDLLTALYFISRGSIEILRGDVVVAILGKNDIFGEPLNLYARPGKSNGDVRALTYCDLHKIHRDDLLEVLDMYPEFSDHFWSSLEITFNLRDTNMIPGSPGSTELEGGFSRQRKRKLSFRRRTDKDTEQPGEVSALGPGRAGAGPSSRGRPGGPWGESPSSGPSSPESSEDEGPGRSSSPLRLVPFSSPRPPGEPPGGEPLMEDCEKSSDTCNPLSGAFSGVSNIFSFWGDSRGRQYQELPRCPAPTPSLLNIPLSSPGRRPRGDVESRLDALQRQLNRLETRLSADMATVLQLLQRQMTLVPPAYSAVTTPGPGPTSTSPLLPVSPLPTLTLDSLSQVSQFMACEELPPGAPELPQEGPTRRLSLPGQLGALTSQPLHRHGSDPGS

| Compound | hERG current change (%, negative = inhibition) at 10uM |
| --- | --- |
| CC(CCc1ccccc1)NC(=O)c1cccc([N+](=O)[O-])c1 (centres unmarked) | -8.01% |
| O=C(NCCCO)C(=O)NCC1OCCCN1S(=O)(=O)c1cccs1 (centres unmarked) | -10.6% |
| CCOC(=O)N1C=CC=C[C@@H]2[C@@H](N3C(=O)c4ccccc4C3=O)C(=O)N21 | 0.941% |
| Cc1nnc(SCc2ccc(F)cc2)n1NC/C=C/c1ccccc1 | -18.6% |
| COc1ccc(N2CCN(C3CC(=O)N(c4ccc5c(c4)OCCO5)C3=O)CC2)cc1 (centres unmarked) | -2.06% |
| COc1ccc(Cl)cc1NC(=O)CSc1nnc(C)c(=O)n1N | 2.48% |
| Cc1ccccc1CN1CCC(C(=O)Nc2ccc(Oc3cccnc3)cc2)CC1 | -48.6% |
| O=C(CN1CCN(Cc2ccc3c(c2)OCO3)CC1)Nc1ccc(F)cc1 | -81.7% |
| Cc1ccc(C)c2c(N)c3c(nc12)CCCCC3.O=C(O)c1cncc(Br)c1 | -88.4% |
| CCN1CCN(c2cc(C)c3cc(NC(=S)N(CC)CC)ccc3n2)CC1 | -43.9% |
| CC1C(=O)C(C)C(c2ccco2)NC1c1ccco1.Cl (centres unmarked) | 13.9% |
| CN(CC(=O)Nc1ccc(C#N)cc1)Cc1ccc(Cl)c(Cl)c1 | -60.8% |
| O=C(c1ccc(Br)cc1)c1cc([N+](=O)[O-])ccc1N1CCOCC1 | -30.7% |
| COc1cc(Cl)cc(C#N)c1OCC(=O)O | 11% |
| CCOC(=O)CSc1ccc2nnc(-c3cccs3)n2n1 | -51.2% |
| CCCc1cc(=O)oc2cc(OCC(=O)NCCCn3ccnc3)c(Cl)cc12 | -72.3% |
| Cl.Oc1ccccc1Nc1nc(NCc2ccccc2)c2ccccc2n1 | -1.42% |
| CC(=O)N1CCC(C(=O)NC2CCCc3c2cnn3-c2cc(F)cc(F)c2)CC1 (centres unmarked) | -4.52% |
| COC(=O)c1ccc(-n2c(C)cc(C(=O)COC(=O)CC3Sc4ccccc4NC3=O)c2C)cc1 (centres unmarked) | 28.5% |
| O.O=C(O)c1cc(=O)c2c(Cl)cc(Cl)cc2[nH]1 | -51.9% |
| COc1ccccc1NC(=O)c1ccc(-n2ccnc2)c([N+](=O)[O-])c1 | 15.1% |
| Oc1c(-c2cc(-c3ccco3)[nH]n2)ccc2ccccc12 | 13.7% |

| Compound | hERG current change (%, negative = inhibition) at 10uM |
| --- | --- |
| COc1cc2c(-c3ccc4[nH]ccc4c3)c(-c3ccc(C#N)cc3)oc(=O)c2cc1OC | 20.9% |
| COc1ccccc1N1CCN(C2CCN(C(=O)c3cc(OC)c(OC)c(OC)c3)CC2)CC1 | -23.1% |
| O=C(NC1CC1)C1CCN(S(=O)(=O)c2cc([N+](=O)[O-])ccc2Cl)CC1 | -28% |
| Clc1ccc(-c2nc(/C=N/N3CCOCC3)c3ccccn23)cc1 | -5.18% |
| COn1c(SCc2ccc(C)cc2C)nc2ccccc2c1=O | 7.64% |
| Br.C=CCn1c(C)csc1=Nc1ccccc1C | 4.02% |
| O=C(c1ccc(Cl)c(S(=O)(=O)N2CCCC2)c1)N1CCCC(C(F)(F)F)C1 (centres unmarked) | -18.1% |
| CCOc1ccc(N2CC(C(=O)N3CCc4ccccc43)CC2=O)cc1 (centres unmarked) | -47.6% |
| CC(Oc1ccc(Br)cc1)C(=O)N(C)CC(=O)Nc1ccc(N2CCOCC2)cc1 (centres unmarked) | 2.99% |
| C[C@H](NC(=O)c1nc[nH]c1C(=O)N[C@@H](Cc1ccccc1)C(=O)OCc1ccccc1)C(=O)OCc1ccccc1 | 8.42% |
| O=C(CCCN1C(=O)c2ccccc2C1=O)N1CCC(c2ccccc2)C1 (centres unmarked) | -58.6% |
| Cc1ccc(S(=O)(=O)NC(CC(=O)N2CCC3(CC2)OCCO3)c2ccco2)cc1 (centres unmarked) | 3.51% |
| CCCn1c(N2CCC(Cc3ccccc3)CC2)nc2c1c(=O)[nH]c(=O)n2C | -51.2% |
| O=C1/C(=C/c2ccccc2Cl)N2CCC1CC2 | -14.1% |
| CN(C)/C=C1\N=C(c2ccccc2)OC1=O | 3.09% |
| CCOCCCNC(=O)c1cc2cc3cc(OC)ccc3nc2o1 | -7.74% |
| CC1CN(C(=O)CCC(=O)NCCCN2CCC(Cc3ccccc3)CC2)c2cc(Cl)ccc2O1 (centres unmarked) | -72.7% |
| CCOC(=O)C1CCCN(C(=O)c2cc(-c3ccc(F)cc3)nc3ccccc23)C1 (centres unmarked) | -33.8% |
| C=CCNC(=O)c1ccc(N(Cc2ccc(Cl)cc2)S(C)(=O)=O)cc1 | -33.5% |
| Cc1cccc(NC(=S)N(C)Cc2cn(C)c3ccccc23)c1 | -7.49% |
| CCOc1ccc(CC(=NCCc2ccccc2)C2=C(O)CC(C)(C)CC2=O)cc1OCC | -21.3% |
| CC(=O)O.COc1c(O)ccc(C2NC(=O)NC(C)=C2C(=O)Nc2ccccc2C)c1[N+](=O)[O-] (centres unmarked) | 31.9% |
